TDP1 block: blocks human tyrosyl-DNA phosphodiesterase 1 | Potency, µM (series often up to 130 µM), hits mostly inhibitors | 350,000 compounds, 0.28% hits | recombinant TDP1, AlphaScreen DNA substrate cleavage | AID 485290 | Q9NUW8; further: nearly all actives have a fitted effect of over 40% in size
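AlphaScreen read-out: signal falls as enzyme removes the 3' tyrosine-FITC from a 5'-biotinylated DNA oligo (15 nM, 5 min, RT). Enzyme was E. coli-made recombinant Tdp1 at 1 nM, exposed to compound for 15 min beforehand; beads 10 ug/ml, 10 min.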
Six1-Eya2 inh: Six1/Eya2 interaction inhibition. AlphaScreen GST-Six1/His-Eya2 binding, biochemical; active compounds read low. activity change, % (concentration not given with the values). Q15475+O00167. 360,000 compounds, 0.56% hits; in the data active means activity change below about -65%; inconclusive means mostly about -30% to -63%
Target sequence (O00167 whole entry, looked up): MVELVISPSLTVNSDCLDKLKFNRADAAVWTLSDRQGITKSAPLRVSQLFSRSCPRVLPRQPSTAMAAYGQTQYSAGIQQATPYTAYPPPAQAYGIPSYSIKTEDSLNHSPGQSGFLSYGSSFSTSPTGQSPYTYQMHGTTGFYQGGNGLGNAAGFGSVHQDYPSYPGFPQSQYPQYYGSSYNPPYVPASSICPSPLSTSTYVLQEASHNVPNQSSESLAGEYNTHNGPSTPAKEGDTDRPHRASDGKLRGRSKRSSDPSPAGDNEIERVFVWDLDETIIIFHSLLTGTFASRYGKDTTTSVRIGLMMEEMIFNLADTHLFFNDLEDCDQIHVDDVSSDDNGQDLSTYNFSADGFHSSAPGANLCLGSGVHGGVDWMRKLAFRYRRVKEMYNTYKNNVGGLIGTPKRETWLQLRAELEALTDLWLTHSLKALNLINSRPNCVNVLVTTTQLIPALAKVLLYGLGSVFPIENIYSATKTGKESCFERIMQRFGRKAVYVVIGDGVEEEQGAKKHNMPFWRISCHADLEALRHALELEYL
Target sequence (Q15475 whole entry, looked up): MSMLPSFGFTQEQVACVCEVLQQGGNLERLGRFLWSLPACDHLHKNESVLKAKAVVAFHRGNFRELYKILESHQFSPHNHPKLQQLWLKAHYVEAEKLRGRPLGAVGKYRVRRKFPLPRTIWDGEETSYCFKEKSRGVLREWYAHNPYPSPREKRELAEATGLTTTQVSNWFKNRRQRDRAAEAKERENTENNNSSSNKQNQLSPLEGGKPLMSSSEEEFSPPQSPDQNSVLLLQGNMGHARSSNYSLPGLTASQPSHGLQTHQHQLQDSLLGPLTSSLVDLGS
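Compounds are tested against tagged Six1 and Eya2 proteins bridged by glutathione donor and nickel acceptor beads; after a one-hour incubation at 37 °C without light, AlphaScreen emission is recorded.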
JMJD2A Tudor: blocks the human JMJD2A Tudor domain | AID 504339 | Potency, µM (series often up to 114 µM), hits mostly inhibitors | O75164 | 390,000 compounds, 4.4% hits | AlphaScreen JMJD2A-Tudor / H3K4me3 peptide binding; further: nearly all actives have a fitted effect of over 50% in size
BAZ2B inh: BAZ2B (human) inhibition | AlphaScreen BAZ2B-H3K14Ac peptide displacement | Potency, µM (top dose mostly 114 µM), usual class: inhibitors | Q9UIF8 | 360,000 compounds, 4.4% hits; further: nearly all actives have a fitted effect of over 60% in size
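Inhibition is scored as reduced AlphaScreen emission. The BAZ2B/b-H3(5-23)K14Ac complex (50 nM each) in PBS pH 7.4, 0.01% Tween-20 meets compound (up to 110 uM) for 30 min at RT before bead addition.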
CtBP-E1A inh: inhibitors of CtBP/E1A interaction | AlphaScreen GST-E1A/His-CtBP binding, 1536-well; active compounds read low | activity change, % (concentration not given with the values) | 340,000 compounds, 0.49% hits | AID 651724; in the data active means activity change below about -65%; inconclusive means mostly about -30% to -63%
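GST-E1A and His-tagged CtBP (125 nM each as 5X stock) were preincubated with pin-transferred compound for 2 h at 37 °C in the dark, then glutathione donor and nickel acceptor beads were added for 1 h before AlphaScreen reading.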
HP1b chromo inh: blocks HP1-beta chromodomain binding to methylated histone tails | AlphaScreen HP1-beta / biotin-H3K9me3 peptide binding | Potency, µM (titrated, usually from 114 µM), most hits filed as inhibitors | 390,000 compounds, 0.56% hits | AID 540317; further: nearly all actives have a fitted effect of over 70% in size
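AlphaScreen: HP1-beta (50 nM) preformed 30 min with biotin-H3(1-18)K9me3 peptide (50 nM) in PBS pH 7.4, 0.01% Tween-20. Compound added for 30 min at RT, then streptavidin donor/nickel chelate acceptor beads (10 ug/mL) for 30 min.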
Numbers stand for hits; 0 = inactive; ? = inconclusive; - = no result shown; [ ] = dose if it differs, or a comment. Hits are enriched below; roughly 5.3% of the tested compounds scored in any of these assays. Unless noted, the call rests on the fitted dose curve; in most records, active means well fitted inhibition curve with a large enough effect; inconclusive means small, poorly fitted or top-dose-only effect; inactive means no such curve, though single readings can be large or run the other way.

SMILES	TDP1 block	Six1-Eya2 inh	JMJD2A Tudor	BAZ2B inh	CtBP-E1A inh	HP1b chromo inh
O=C(Nc1nnc(-c2ccc(Br)cc2)o1)c1ccco1	0	0	?	79µM	0	0
CN(C)c1ccc(-c2c(-c3ccc4c(c3)OCO4)noc2-c2ccsc2)cn1	-	0	0	0	0	0
Cc1ccc(S(=O)(=O)NNC(=O)c2sc(=S)n(C)c2C)cc1	0	0	3.5µM	0	0	0
CCc1ccc(CNC(=O)C2CCN(C(=O)N3CC(CC)Oc4ccc(C)cc43)CC2)cc1 (stereo not drawn)	0	-	0	0	-	0
CCNCc1ccccc1OCc1ccccc1	0	0	0	0	0	0
COc1ccc(CCNC(=O)C(=O)NCC(c2cccs2)S(=O)(=O)c2ccccc2)cc1 (stereo not drawn)	-	-	0	0	-	0
CC(C)n1c(=O)[nH][nH]c1=S	0	0	8.91µM	50.1µM	0	12.6µM
O=C(CCCc1c[nH]c2ccccc12)Nc1ncccc1O	0	0	0	56.2µM	0	0
COCCNCC(=O)Nc1ccc(C)c(S(=O)(=O)N2CCCCC2)c1	0	0	35.5µM	-	0	?
CSc1ccc(C2Nc3ccccc3-c3cc(C)nn32)cc1 (stereo not drawn)	0	0	0	0	0	0
Cc1ccc2oc3c(c(=O)c2c1)C(c1ccccc1F)N(CCCN(C)C)C3=O (stereo not drawn)	0	-	0	0	-	0
O=[N+]([O-])c1cc(C2Nc3cccc4cccc(c34)N2)ccc1Cl	0	0	0	?	0	0
C=CCNC(=S)N1CCN(Cc2ccc3c(c2)OCO3)CC1	-	0	14µM	50µM	-	?
CCc1nn(CC(=O)NC(C)CCc2ccccc2)c(=O)c2cc3occc3n12 (stereo not drawn)	0	0	44.7µM	0	0	0
COc1cccc(CN(C(=O)c2oc3ccccc3c2C)C2CCS(=O)(=O)C2)c1 (stereo not drawn)	0	-	0	0	-	0
COCc1nnc(NC(=O)c2ccc(S(=O)(=O)N3CCOCC3)cc2)o1	0	?	32µM	18µM	0	0
Cc1nn(-c2nnc(NC3CCCCC3)nn2)c(C)c1Br	0	0	45µM	14µM	0	?
Cc1nc2nc(NCc3cccc(Cl)c3)[nH]n2c(=O)c1Cc1ccccc1	0	-	0	0	-	0
O=C(/C=C/c1ccc(-c2ccccc2)o1)c1ccccc1	0	0	0	35µM	0	?
COc1ccccc1-n1c(CNC(=O)COc2ccccc2)n[nH]c1=S	0	0	7.1µM	0	0	0
O=C(c1cc(-c2ccc(Br)cc2)n[nH]1)N1CCN(S(=O)(=O)c2ccc(Cl)s2)CC1	0	-	0	0	-	0
Cc1cccc(NC(=O)CSCc2nc3c(nnn3Cc3ccc(F)cc3)c(=O)[nH]2)c1C	0	0	0	?	0	0
COc1ccc(OCc2nc3ccccc3n2Cc2ccccc2Cl)cc1	-	-	0	0	-	0
O=C(NCc1n[nH]c(=S)n1-c1ccccc1)c1ccc(S(=O)(=O)N2CCOCC2)cc1	0	0	7.1µM	0	0	0
CCn1ccnc1CN(C)Cc1cn(C)nc1-c1ccccc1F	0	0	0	?	0	0
SMILES	TDP1 block	Six1-Eya2 inh	JMJD2A Tudor	BAZ2B inh	CtBP-E1A inh	HP1b chromo inh
CCOc1ccc(CCNC(=O)CN2N=C(c3ccccc3)CCC2=O)cc1OCC	0	-	0	0	-	0
CC1Cc2cc(-c3csc(N)n3)ccc2O1 (stereo not drawn)	-	0	0	?	0	0
O=C(NCc1n[nH]c(=S)n1-c1ccccc1)c1ccc(S(=O)(=O)N2CCCCC2)cc1	0	0	?	0	0	0
Cc1ccc(S(=O)(=O)NNC(=O)c2ccncc2)cc1	0	0	79µM	0	0	0
O=C(/C=C/c1ccc(O)cc1)c1ccc(NC2=C(N3CCCCC3)C(=O)c3ccccc3C2=O)cc1	0	0	20µM	?	0	0
COc1cc(/C=N/N2CCN(Cc3ccc(Cl)cc3)CC2)ccc1OC(C)=O	0	0	45µM	56µM	-	?
COCCCNCC(O)COc1ccccc1F (stereo not drawn)	0	0	1.3µM	0	0	?
O=C(Cc1ccccc1)Nc1sc2c(c1C(=O)Nc1cccc(Cl)c1)CCCC2	0	-	0	-	-	-
CCOc1ccc(-c2c(C(=O)N/N=C/c3ccoc3)nnn2-c2nonc2N)cc1	0	0	0	0	0	0
CC(C)N(C1=CC(=O)OC12CCCCC2)C(C)C	-	0	0	0	0	0
CCc1ccc(Nc2n[n+](-c3ccccc3)c(-c3cc(OC)c(OC)cc3Br)s2)cc1	-	0	79µM	32µM	0	0
CN(Cc1ccccc1)C(=O)c1ccc(CSc2nc3cccnc3n2Cc2ccccc2)cc1	0	-	0	0	-	0
COc1cccc(OC)c1OCCNC(C)(C)C	0	0	8.9µM	50µM	0	0
CC1CCN(S(=O)(=O)c2ccc3c(c2)N(CC(=O)NCc2ccccc2Cl)C(=O)CS3)CC1	0	-	0	0	-	0
COC(=O)C1=C(C)N(c2ccc(C)c(C)c2)/C(=C/c2ccco2)C1=O	-	0	0	?	0	0
O=[N+]([O-])c1cc(S(=O)(=O)Nc2ccccc2)ccc1N1CCN(c2ccccc2)CC1	0	?	10µM	39.8µM	?	?
O=C(CCC1N=C2c3ccccc3N=C(SCC(=O)NCc3ccco3)N2C1=O)NCc1ccco1 (stereo not drawn)	-	0	?	50.1µM	0	0
CC1CCN(c2nn3c(=O)c(C(=O)NCCc4ccc(Cl)cc4)cnc3s2)CC1	0	-	0	0	-	0
Cc1ccc(CNc2ccc3c(c2)ncn3C(C)(C)C)cc1	0	0	0[11.4 µM]	35µM	0	0
Cc1ccc2[nH]c(O)c(N=NC(=O)c3ccc(NS(=O)(=O)c4cccs4)cc3)c2c1	-	0	?	0	0	0
CN1CCN(C(=S)C(=O)Nc2ccc(Br)cc2)CC1	0	0	89.1µM	0	0	?
O=C1C(Nc2cccc(O)c2)=C(N2CCCCC2)C(=O)c2ccccc21	0	-70.8	14.1µM	22.4µM	0	22.4µM
O=C(O)CSc1cc(C(=O)c2cc(F)ccc2O)cn2c(=O)c3c(-c4ccccc4)csc3nc12	0	0	56µM	56µM	-	0
O=C(/C=C/c1ccccc1)c1ccc(O[C@H]2OC(CO)C(O)C(O)C2O)cc1O (stereo partly drawn)	0	-	-	-	-	-
Nc1ccc(NC(=O)c2cccs2)c(Cl)c1	0	0	0	0	0	0
SMILES	TDP1 block	Six1-Eya2 inh	JMJD2A Tudor	BAZ2B inh	CtBP-E1A inh	HP1b chromo inh
CN1CCN(CC(=O)N2c3ccc(S(=O)(=O)NCCNC(=O)OC(C)(C)C)cc3C(=O)Nc3cccnc32)CC1	-	-	14.1µM	-	-	?
Cc1ccc(-c2[nH]c3c(c2-c2c(-n4cccc4)n(C)c(=O)[nH]c2=O)c(=O)[nH]c(=O)n3C)cc1	0	-	0	0	-	0
CCC(CC)C(=O)N1CCN(Cc2nc3ccccc3c(=O)[nH]2)CC1	0	0	0	0	0	0
C=CCn1c(COC)nnc1SCC(=O)c1ccc(F)cc1	0	0	40µM	0	0	0
CCOC(=O)c1c(C)oc2c1c(C(c1cccnc1)N1CCN(C)CC1)c(O)c1ccccc12 (stereo not drawn)	0	-	-	?	-	-
CCC(C)C(=O)N1CCc2cc(-c3csc(N)n3)ccc21 (stereo not drawn)	0	0	0	?	0	0
O=C(Nc1cccc(C(=O)N2CCN(c3cccc(Cl)c3)CC2)c1)c1nsc2ccccc12	0	-	0	0	-	0

Compound activity from PubChem.
